Measurements from ChEMBL document CHEMBL1157539, “Thousands of chemical starting points for antimalarial lead identification” (Nature, 2010).

Test system: Plasmodium falciparum
Test: GSK_TCMDC: Inhibition of Plasmodium falciparum Dd2 in whole red blood cells, using parasite LDH activity as an index of growth. Test compounds present at 2uM
Format: functional

Compound	Inhibition [%]
c1ccc2cc3c(Nc4ccc(N5CCCCCC5)cc4)ccnc3cc2c1	76
CN1CCc2cc(NS(=O)(=O)c3ccc(-c4ccc(Cl)s4)cc3)c(N3CCCCC3)cc2CC1.Cl	29
O=C(NCc1cccc2ccccc12)c1ccc(CNC2CCN(Cc3ccccc3)CC2)cc1.O=C(O)C(F)(F)F	88
CC(C)c1ccc(CN2CCC(CNC(=O)c3cc(-c4cccc(Cl)c4)cs3)C2)cc1.O=C(O)C(F)(F)F (stereo unspecified)	43

Test system: HepG2
Test: GSK_TCMDC: Percent inhibition of human HepG2 cell line. Test compounds present at 10uM.
Format: functional

Compound	Inhibition [%]
CC(C)COc1ccc(Cl)cc1Cc1nc(-c2nc3cccc(CN4CCN(C)CC4)c3[nH]2)cs1	15
CCOC(=O)c1ccc(NC(=O)N[C@@H](Cc2ccccc2)C(=O)NC2CCN(Cc3ccc(O)cc3)C2)cc1 (stereo partly specified)	7
Cc1ccc(Nc2nccc(NCC(O)c3cccc(F)c3)n2)cc1 (stereo unspecified)	24
COc1cc2nc(Nc3ccc4c(ccn4Cc4ccccc4)c3)nc(Nc3ccc4c(ccn4Cc4ccccc4)c3)c2cc1OC	0
Cc1nn(-c2ccnc3cc(Cl)ccc23)c(C)c1C(=O)NCc1cc(Cl)cc(Cl)c1	0
CCCN1CCN(Cc2ccc(C(=O)Nc3ccc(Cl)cc3)cc2)CC1.O=C(O)C(F)(F)F	48
Cc1cc(OCCCN2CCCCC2)ccc1NC(=O)COc1ccc(Cl)cc1C(=O)c1cc(C#N)cc(C(F)(F)F)c1	23
O=C(Nc1cccc(Cl)c1)N[C@H]1CCN(Cc2ccc(OCCCN3CCCCC3)cc2)C1	15
Cc1ccc(-c2cccc3c(NC(=O)Nc4ccc5nccc(N6CCN(C)CC6)c5c4)cccc23)cn1.Cl	6
Cl.Clc1ccc(OCc2ccccc2)c(Cc2ccc(-c3nc4cnccc4[nH]3)o2)c1	2
O=C(Nc1cccc(CN2CCCN(Cc3ccsc3)CC2)c1)c1ccc(Cl)c(Cl)c1.O=C(O)C(F)(F)F	36
Cc1cc(C)c2ncc(C(=O)O)c(O)c2c1	0
CCC(CC)C(CC(=O)NC(C)(C)CCc1ccccc1OC)Nc1ccc(C#N)c2ccccc12 (stereo unspecified)	9
CN1CCN(Cc2ccc(-c3ccc4c(Nc5cc(O)c(F)cc5Cl)ccnc4c3)o2)CC1	27
Cn1ccc(C(=O)Nc2ccc3c(c2)CN(Cc2ccc(N4CCCC4)o2)CCC3)n1.O=CO	19
COc1cc(Nc2nccc(-c3c(-c4cccc(NC(=O)c5c(F)cccc5F)c4)nn4ccccc34)n2)cc(OC)c1OC	74

Compound	Inhibition [%]
CCCCCc1ccc(N2C(N)=NC(N)=NC2(C)C)cc1.Cl	59
CN(Cc1cc(C(F)(F)F)cc(C(F)(F)F)c1)C(=O)C(Cc1ccc(F)cc1)C1CCCNC1 (stereo unspecified)	10
Cl.NC(=O)c1cccc(Nc2nccc(Nc3ccc(Oc4cccc(Cl)c4)c(Cl)c3)n2)c1	0
CC(=O)Nc1cccc(C(=O)Nc2ccc(-c3cccc(-c4nc5cc(C(F)(F)F)ccc5[nH]4)c3)cc2)c1	81
Cl.Clc1ccc(C2CCN(CCCOc3ccc4c(c3)CCNCC4)CC2)cc1	93
Cc1cccc2nc(-c3ccc(-c4ccc(CNC(C)C)cc4)cc3)[nH]c12.O=C(O)C(F)(F)F	12
CN(C)c1nc(NN=Cc2cc(Cl)ccc2O)nc(Nc2ccc(F)cc2)n1	32
COc1ccc(NC(=O)/C=C/c2ccccc2Cl)cc1OCCN1CCC(O)(c2ccc(Cl)c(C(F)(F)F)c2)CC1.Cl	37
Cc1noc(-c2ccc(N3CCC(C(=O)N4CCN(C(C)C)CC4)CC3)cc2)n1.Cl	0
CC(Oc1c(C2CCN(CCCCNC(=O)c3ccc(-c4ccc(C#N)cc4)cc3)CC2)ccc2c1CCCC2)C(N)=O (stereo unspecified)	41
COc1cc(NC(=O)N2CCOC(CCN3CCC4(CCc5ccccc54)CC3)(c3ccc(Cl)c(Cl)c3)C2)cc(OC)c1 (stereo unspecified)	29
O=C(O)C(F)(F)F.c1cc(CN2CCN(c3ccncc3)CC2)cc(-c2cccc(-c3nc4ccccc4[nH]3)c2)c1	35
O=C(O)C(F)(F)F.O=S(=O)(/C=C/c1ccccc1)N(Cc1ccc(-c2ccc(CNCCc3ccccn3)cc2)cc1)CC1CCCCN1 (stereo unspecified)	46
Fc1cccc(C=NN=c2cc[nH]c3ccccc23)c1	3
COc1ccccc1-c1nc2nc(N)nc(N)c2nc1-c1ccccc1OC	27
CC[C@H]1CN(C/C=C/c2ccc(OC)cc2)CC[C@H]1CCCc1ccnc2ccc(O)cc12	24
